Measurements reported in PubChem BioAssay AID1159580 (chemical genetic matrix, 2015).
The campaign covered roughly 5,500 compounds. About 2,000 (36%) were called active. Another 18% or so got no clear call; they are omitted. Rule as the data show it: active = normalized growth mostly below about 0.91 (no sharp cut-off); inconclusive = no clear call, values can overlap the other calls; inactive = mostly above about 0.92. Some of the results follow.

Test: chemical genetic growth profiling, strain panel (AID 1159580);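 also: tested at 20 µM; growth read once vehicle control cultures reached saturation at 30 °C; 1 = growth at the plate median or of vehicle wells; lower values mean less growth of the strain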
Conditions: S. cerevisiae deletion strains, growth OD
[1] = locus YAL040C, strain CLN3, active compounds read low
[2] = locus YCL061C, strain MRC1 (second series), active compounds read low
[3] = locus YDR150W, strain NUM1, active compounds read low
[4] = locus YDR363W, strain ESC2, active compounds read low
[5] = locus YER002W, strain NOP16, active compounds read low
[6] = locus YMR263W, strain SAP30, active compounds read low
[7] = locus YMR307W, strain GAS1, active compounds read low
[8] = locus YNL175C, strain NOP13, active compounds read low
[9] = locus YNL197C, strain WHI3, active compounds read low
[10] = locus YNL224C, strain SQS1, active compounds read low
[11] = locus YOR083W, strain WHI5 (second series), active compounds read low
[12] = locus YNL322C, strain KRE1, active compounds read low
[13] = locus YPL241C, strain CIN2, active compounds read low
[14] = locus YHR030C, strain SLT2, active compounds read low
[15] = locus YHR079C, strain IRE1, active compounds read low
[16] = locus YJL095W, strain BCK1, active compounds read low
[17] = locus YJR066W, strain TOR1, active compounds read low
[18] = locus YLR113W, strain HOG1, active compounds read low
[19] = locus YNL183C, strain NPR1, active compounds read low
[20] = locus YOR231W, strain MKK1, active compounds read low
[21] = locus YPL256C, strain CLN2, active compounds read low
[22] = locus YGR078C, strain PAC10, active compounds read low

Measured: normalized growth

Nc1nc(Nc2ccccc2)nc2c1ncn2[C@@H]1O[C@H](CO)[C@H](O)C1O (stereo partly specified)
inactive: locus YAL013W, strain DEP1, active compounds read low 0.982 | [1] 1.05 | [2] 0.999 | [3] 0.999 | [4] 1.02 | [5] 1 | [6] 1 | [7] 1 | [8] 1.01 | [9] 1.01 | [10] 1.01 | [11] 1.02

N[C@H](C(=O)O)c1cc(O)cc(O)c1
inactive: [1] 0.975 | [2] 0.995 | [4] 0.949 | [5] 0.985 | [8] 1.02 | [9] 0.996 | [10] 1.01 | [12] 0.982 | [11] 0.999 | locus YPL055C, strain LGE1, active compounds read low 0.956 | [13] 0.991

C[C@H]1O[C@H](OC2[C@@H](O)[C@@H](O)C(O)[C@H](O)[C@H]2O)[C@@H](N)C[C@@H]1N=C(N)C(=O)O (stereo partly specified)
inactive: locus YAL021C, strain ccr4, active compounds read low 0.989 | locus YAL026C, strain drs2, active compounds read low 0.995 | locus YAL030W, strain snc1, active compounds read low 1 | locus YBL061C, strain skt5, active compounds read low 0.996 | locus YBR009C, strain hhf1, active compounds read low 1.05 | locus YBR023C, strain chs3, active compounds read low 0.99 | locus YBR171W, strain sec66, active compounds read low 0.911 | locus YBR231C, strain swc5, active compounds read low 0.999 | locus YBR279W, strain paf1, active compounds read low 0.986 | locus YCL011C, strain gbp2, active compounds read low 0.979 | locus YCL016C, strain dcc1, active compounds read low 1 | locus YCL061C, strain MRC1, active compounds read low 0.999 | locus YCL069W, strain vba3, active compounds read low 1 | locus YCR088W, strain abp1, active compounds read low 0.983 | locus YDL005C, strain med2, active compounds read low 0.986 | locus YDL040C, strain nat1, active compounds read low 0.992 | locus YDR001C, strain nth1, active compounds read low 0.985 | locus YDR069C, strain doa4, active compounds read low 0.999 | locus YDR137W, strain rgp1, active compounds read low 0.937 | locus YDR159W, strain sac3, active compounds read low 0.993 | locus YDR195W, strain ref2 1.02 | locus YDR297W, strain sur2, active compounds read low 0.988 | locus YDR334W, strain swr1, active compounds read low 0.965 | locus YDR335W, strain msn5, active compounds read low 0.975 | locus YDR392W, strain spt3, active compounds read low 0.882 | locus YEL003W, strain gim4, active compounds read low 0.981 | locus YEL037C, strain rad23, active compounds read low 0.994 | locus YEL061C, strain CIN8 (second series), active compounds read low 0.993 | locus YER015W, strain faa2, active compounds read low 0.995 | locus YER016W, strain bim1, active compounds read low 0.991 | locus YER111C, strain swi4, active compounds read low 0.995 | locus YER155C, strain BEM2 (second series), active compounds read low 1.02 | locus YFR010W, strain ubp6, active compounds read low 0.979 | locus YGL167C, strain pmr1, active compounds read low 0.986 | locus YGL173C, strain kem1, active compounds read low 0.994 | locus YGL227W, strain vid30, active compounds read low 1 | locus YGL240W, strain doc1, active compounds read low 1.01 | locus YGL253W, strain hxk2, active compounds read low 0.994 | locus YHR013C, strain ard1, active compounds read low 0.947 | locus YHR027C, strain rpn1, active compounds read low 0.982 | [14] 0.951 | [15] 0.964 | locus YHR142W, strain chs7, active compounds read low 0.927 | locus YJL092W, strain hpr5, active compounds read low 0.974 | locus YJL095W, strain BCK1 (second series), active compounds read low 0.992 | [16] 0.969 | locus YJL115W, strain asf1, active compounds read low 0.974 | locus YJL129C, strain trk1, active compounds read low 0.921 | locus YJL154C, strain vps35, active compounds read low 0.995 | locus YJL164C, strain tpk1, active compounds read low 0.97 | locus YJL166W, strain qcr8, active compounds read low 0.99 | locus YJL187C, strain SWE1, active compounds read low 0.992 | [17] 0.928 | locus YKL160W, strain elf1, active compounds read low 0.957 | locus YKR026C, strain gcn3, active compounds read low 0.997 | locus YKR091W, strain srl3, active compounds read low 0.991 | locus YLL001W, strain dnm1, active compounds read low 0.986 | locus YLL026W, active compounds read low 0.989 | locus YLL041C, strain sdh2, active compounds read low 0.977 | locus YLR027C, strain aat2, active compounds read low 0.978 | [18] 0.983 | locus YLR221C, strain rsa3, active compounds read low 0.962 | locus YLR258W, strain gsy2, active compounds read low 1.01 | locus YLR262C, strain YPT6 (second series), active compounds read low 0.912 | locus YLR320W, strain mms22, active compounds read low 0.967 | locus YLR342W, strain FKS1, active compounds read low 0.993 | locus YLR357W, strain rsc2, active compounds read low 1.01 | locus YLR370C, strain arc18, active compounds read low 0.981 | locus YLR384C, strain iki3, active compounds read low 1 | locus YML120C, strain ndi1, active compounds read low 0.959 | locus YMR058W, strain fet3, active compounds read low 0.988 | locus YMR125W, strain sto1, active compounds read low 0.984 | locus YMR129W, active compounds read low 1 | locus YMR205C, strain PFK2, active compounds read low 1.04 | locus YMR231W, strain pep5, active compounds read low 1.01 | locus YNL071W, strain lat1, active compounds read low 0.963 | [19] 0.944 | locus YNL209W, strain ssb2, active compounds read low 0.989 | locus YNL248C, strain rpa49, active compounds read low 0.933 | locus YNL322C, strain KRE1 (second series), active compounds read low 0.983 | locus YNR049C, strain mso1, active compounds read low 0.986 | locus YOR001W, strain rrp6, active compounds read low 0.923 | locus YOR070C, strain gyp1, active compounds read low 0.987 | locus YOR080W, strain dia2, active compounds read low 0.984 | locus YOR083W, strain WHI5, active compounds read low 0.934 | locus YOR106W, strain vam3, active compounds read low 0.94 | [20] 0.97 | locus YOR265W, strain rbl2, active compounds read low 0.989 | locus YOR270C, strain vph1, active compounds read low 0.924 | locus YOR290C, strain snf2, active compounds read low 0.927 | locus YPL051W, strain arl3, active compounds read low 0.964 | locus YPL078C, strain atp4, active compounds read low 0.951 | locus YPL106C, strain sse1, active compounds read low 0.971 | locus YPL240C, strain hsp82, active compounds read low 0.97 | [21] 0.98

COc1cc(C(O)CO)ccc1OS(=O)(=O)O (stereo unspecified)
inactive: [1] 0.981 | [2] 1 | [4] 0.994 | [5] 0.991 | locus YGR229C, strain SMI1, active compounds read low 1.01 | [8] 0.998 | [9] 1 | [10] 1.01 | [12] 1.01 | [11] 1.05 | [13] 0.996

C1COC(NC(C2CC2)C2CC2)=N1
inactive: [1] 1.01 | [2] 0.997 | [4] 1.01 | [5] 0.995 | [22] 0.997 | [7] 0.956 | [8] 1.01 | [9] 0.997 | [10] 0.999 | [11] 1.01

CSc1nc(N)c2ncn([C@@H]3O[C@H](COP(=O)(O)OP(=O)(O)OP(=O)(O)O)[C@H](O)C3O)c2n1 (stereo partly specified)
inactive: [1] 0.978 | [3] 1.03 | [5] 0.998 | [22] 0.981 | [6] 1 | locus YNL153C, strain GIM3, active compounds read low 1.01 | [8] 0.986 | [9] 0.979 | [10] 0.967 | [11] 1 | [13] 1.01

COc1cc(Br)cc(C=Nc2ccc(Sc3ccccc3)nc2Sc2ccccc2)c1O
active: [14] 0.489 | [18] 0.746 | [21] 0.794
inactive: locus YAR019C, strain CDC15, active compounds read low 0.968 | locus YBL105C, strain PKC1, active compounds read low 0.976 | locus YBR135W, strain CKS1, active compounds read low 0.96 | locus YBR136W, strain MEC1, active compounds read low 0.973 | locus YBR160W, strain CDC28, active compounds read low 0.965 | locus YDL017W, strain CDC7, active compounds read low 0.969 | locus YDL028C, strain MPS1, active compounds read low 0.962 | locus YDL101C, strain DUN1, active compounds read low 0.969 | locus YDL108W, strain KIN28, active compounds read low 0.958 | locus YDL132W, strain cdc53, active compounds read low 0.949 | locus YDL214C, strain PRR2, active compounds read low 0.838 | locus YDR052C, strain DBF4, active compounds read low 0.976 | locus YDR054C, strain cdc34, active compounds read low 0.957 | locus YDR226W, strain ADK1, active compounds read low 0.964 | locus YDR477W, strain SNF1, active compounds read low 0.812 | locus YER123W, strain YCK3, active compounds read low 0.831 | locus YER133W, strain GLC7, active compounds read low 0.843 | locus YFL009W, strain cdc4, active compounds read low 0.955 | locus YFL029C, strain CAK1, active compounds read low 0.966 | locus YFR003C, strain YPI1, active compounds read low 0.967 | locus YFR019W, strain FAB1, active compounds read low 0.969 | locus YFR028C, strain CDC14, active compounds read low 0.955 | locus YGR040W, strain KSS1, active compounds read low 0.857 | locus YGR052W, strain FMP48, active compounds read low 0.782 | locus YGR092W, strain DBF2, active compounds read low 0.523 | [15] 0.703 | locus YHR082C, strain KSP1, active compounds read low 0.845 | locus YHR205W, strain SCH9, active compounds read low 0.696 | locus YIL147C, strain SLN1, active compounds read low 0.964 | [16] 0.638 | locus YJL128C, strain PBS2, active compounds read low 0.918 | locus YJL157C, strain FAR1, active compounds read low 0.848 | locus YJR016C, strain ILV3, active compounds read low 0.974 | locus YJR066W, strain TOR1 (second series), active compounds read low 0.848 | [17] 0.636 | locus YKL048C, strain ELM1, active compounds read low 0.935 | locus YKL067W, strain YNK1, active compounds read low 0.808 | locus YKL101W, strain HSL1, active compounds read low 0.861 | locus YKL193C, strain SDS22, active compounds read low 0.962 | locus YKL203C, strain TOR2, active compounds read low 0.91 | locus YLR133W, strain CKI1, active compounds read low 0.846 | locus YLR403W, strain SFP1, active compounds read low 0.772 | locus YML070W, strain DAK1, active compounds read low 0.888 | locus YMR001C, strain CDC5, active compounds read low 0.951 | locus YMR205C, strain PFK2 (second series), active compounds read low 0.843 | locus YMR277W, strain FCP1, active compounds read low 0.959 | locus YNL006W, strain LST8, active compounds read low 0.971 | locus YNL020C, strain ARK1, active compounds read low 0.82 | locus YNL161W, strain CBK1, active compounds read low 0.972 | [19] 0.72 | locus YNL207W, strain RIO2, active compounds read low 0.961 | locus YNL222W, strain SSU72, active compounds read low 0.962 | locus YNL307C, strain MCK1 (second series), active compounds read low 0.766 | locus YOL078W, strain AVO1, active compounds read low 0.963 | locus YOL136C, strain PFK27, active compounds read low 0.893 | locus YOR061W, strain CKA2, active compounds read low 0.824 | locus YOR119C, strain RIO1, active compounds read low 0.838 | [20] 0.766 | locus YOR329C, strain SCD5, active compounds read low 0.967 | locus YPL031C, strain PHO85, active compounds read low 0.827 | locus YPL153C, strain RAD53, active compounds read low 0.808 | locus YPL204W, strain HRR25, active compounds read low 0.801 | locus YPL209C, strain IPL1, active compounds read low 0.968 | locus YPR025C, strain CCL1, active compounds read low 0.962 | locus YPR106W, strain ISR1, active compounds read low 0.957 | locus YPR111W, strain DBF20, active compounds read low 0.939 | strain NNK1, active compounds read low 0.97 | strain TSCII, active compounds read low 0.964
